Compounds with a hit are over-represented: about 14% of the library has one in this group of screens.
Marburg entry inh – blocks Marburg virus binding to or entry into cells; Marburg virus pseudotyped entry inhibition, cell reporter; Potency, µM (top dose mostly 37.8 µM), inactives show at the highest dose activity change, negative = inhibition, actives largely listed as inhibitors; 300,000 compounds, 1.8% hits; AID 540276; calls by dose curve; tested in HEK293 cells; also: potency is read from the fitted curve at half-maximal effect
Lassa entry inh – blocks Lassa virus binding to or entry into cells; Lassa virus pseudotype entry inhibition, cell reporter; Potency, µM (doses to about 37.9 µM), for inactives: at the highest dose activity change, negative = inhibition, actives largely listed as inhibitors; 300,000 compounds, 1.2% hits; AID 540256; calls by dose curve; tested in HEK293 cells; also: potency is read from the fitted curve at half-maximal effect; nearly all actives have a fitted effect of over 50% in size
Pf growth 96h – P. falciparum growth inhibition at 96 hours; P. falciparum luciferase reporter growth, 96 h; 320,000 compounds, 6.9% hits; Potency, µM (highest dose often 28.7 µM), without a hit: at the top dose activity change, negative = inhibition, actives largely listed as inhibitors; also: potency is read from the fitted curve at half-maximal effect
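96 h incubation, 37 C, 5% CO2, of luciferase-reporter P. falciparum-infected RBCs (2% hematocrit, 0.05% parasitemia final) with test compounds; endpoint luminescence.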
HCV inhibitor – blocks hepatitis C virus; AID 651820; Potency, µM (highest dose often 41.8 µM), for the others: at the highest dose activity change, negative = inhibition, usual class: inhibitors; Huh7.5.1 HCVcc-Cre infection, luciferase reporter, 44 h; 340,000 compounds, 3.4% hits; also: potency is read from the fitted curve at half-maximal effect
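1,000 cells/well; 4 h culture; + compound; + HCVcc-Cre (~0.5 moi); 44 h; luciferase substrate, RT 15 min; read 15 sec.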
HCMV antiviral – inhibitors of human cytomegalovirus. HFF cells, HCMV-luciferase reporter, 72 h; stronger effect = lower value. activity change, negative = inhibition, % at 57.5 µM. 410,000 compounds, 4.5% hits. AID 1259415; in the data active = activity change below about -60%; inconclusive = no clear call, values can overlap the other calls; inactive = above about -39%
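Cell-based, HFFs, 1000 cells/well, 16 h 37C; cpds in DMSO + HCMV-luc, MOI 1 PFU/cell; 72 h 37C; OneGlo luminescence after 5 min RT; norm. to buffer vs Salinomycin 10uM.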
Pf growth 48h – P. falciparum growth inhibition at 48 hours (one generation); Potency, µM (highest dose often 28.7 µM), for inactives: at the top dose activity change, negative = inhibition, usual class: inhibitors; P. falciparum luciferase growth in erythrocytes, 48 h; AID 504832; 310,000 compounds, 5.9% hits; also: potency is read from the fitted curve at half-maximal effect
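First compound was added to culture medium, then infected red cells at 0.1% parasitemia and 2% hematocrit (final). After incubation at 37 C under 5% CO2, luciferase detection reagent was dispensed and light output recorded.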
An asterisk follows results filed as active; ? = inconclusive; · = no result given; [ ] = remark or other dose. Unless noted, calls follow the shape of the dose curve; as a rule, active = well fitted inhibition curve with a large enough effect; inconclusive = small, poorly fitted or top-dose-only effect, or another doubt; inactive = no such curve, though single readings can be large or run the other way. % is scaled to controls: 0 for no effect and ±100 for the full control effect.

SMILES | Marburg entry inh | Lassa entry inh | Pf growth 96h | HCV inhibitor | HCMV antiviral | Pf growth 48h
COc1cccc(C(=O)NCCS(=O)(=O)N2CC(C)CC(C)C2)c1 (stereo not drawn) | 4% | 1% | 49% | 8% | -29 | 22%
CCc1cccc(NC(=O)Cn2c(=O)ccc3cc(S(=O)(=O)N4CCC(C)CC4)ccc32)c1 | · | ? | · | · | 13 | ·
COc1cccc(NC(=O)Nc2cc(C(=O)O)ccc2N2CC3CC(C2)c2cccc(=O)n2C3)c1 (stereo not drawn) | · | · | 1.5µM* | 14% | 0 | -7%
Clc1ccc(C2=C3CCCCn4c(-c5ccccc5)c[n+](c43)C2)cc1 | ? | -21% | ? | -18% | -9 | 10µM*
CCOCCCNC(=O)c1oc2ccc3c(c2c1C)C(O)CC(C)(C)O3 (stereo not drawn) | · | · | 2% | -20% | 50 | -11%
CCOC(=O)Cc1csc(NC(=O)c2c(O)c3ccccc3n(C)c2=O)n1 | · | · | 3% | · | · | 1%
Cc1cc(-c2ccccc2)nc(=O)[nH]1 | 0% | 26% | 6.6µM* | 29% | 17 | 20%
O=C(CSc1ncn(-c2ccccc2)n1)Nc1nncs1 | · | · | 33%[1.15 µM] | 15% | ? | 14%
O=C(CSc1nnc(-c2ccncc2)o1)NCc1ccccc1 | 1% | -2% | -4% | -4% | -90* | 1%
CCOC(=O)[C@H](C)Sc1nc(-c2cccs2)ccc1C#N | -1% | · | · | · | · | ·
COc1ccc(Cl)cc1NC(=O)CN(C)C(=O)c1ccc(C)s1 | -26%[46.1 µM] | -3% | 10% | ? | 0 | 6%
CCC(=O)NCCCCCCNC(=O)CC | 16% | 17% | 12% | 13% | -23 | ·
N[C@H](Cn1ccc(=O)[nH]c1=O)C(=O)O | 3% | · | · | · | · | ·
C=CCNC(=O)c1oc2ccc(S(=O)(=O)N(CC)CC)cc2c1C | 12% | ? | 10µM* | -9% | -23 | ?
O=c1c2ccccc2nc(N/N=C/c2c(O)ccc3ccccc23)n1O | 0.79µM* | 0.63µM* | 0.47µM* | 0.89µM* | -101* | 0.52µM*
CCOc1ccccc1C1c2[nH]c3ccccc3c2C[C@H]2C(=O)N(C3CC3)CC(=O)N12 (stereo partly drawn) | · | · | 9.3µM* | 6% | 22 | ?
CCN(CCNCC(O)COc1ccccc1C(C)C)c1cccc(C)c1 (stereo not drawn) | ? | -16% | 5.2µM* | 13µM* | 14 | 3.3µM*
CCn1ccc(=N)cc1 | 4%[46.1 µM] | -10% | 12µM* | -25% | 19 | ?
C[C@@H](NC(=O)c1ncn2c1c(=O)[nH]c1cccnc12)c1ccccc1 | · | · | · | · | 15 | ·
COc1cccc(N2CCN(C(=O)c3cn(Cc4ccccc4)nc3-c3cccnc3)CC2)c1 | · | · | ? | ? | -38 | ?
Cc1cc(C(=O)OCC(=O)N2CCN(C(=O)c3ccco3)CC2)c(C)n1-c1ccc(F)cc1 | -8% | ? | 21% | -19% | -24 | 12µM*
COc1cccc2sc(Nc3nnc(-c4ccc(F)cc4)o3)nc12 | · | · | 1.9µM* | ? | 30 | 12µM*
Cc1ccc(CNc2ncnc3cc(Cl)ccc23)cc1 | · | · | ? | 11µM* | ? | ?
O=C(Cn1ncn2c(cc3sccc32)c1=O)NC1CCCC1 | · | · | 8.3µM* | 11% | 2 | 17%
CCS(=O)(=O)N1CCC(NC(C)=O)(c2ccccc2)CC1 | -3%[46.1 µM] | -3% | -19% | -10% | -4 | 0%
SMILES | Marburg entry inh | Lassa entry inh | Pf growth 96h | HCV inhibitor | HCMV antiviral | Pf growth 48h
CN(CC(O)CN1CCOCC1)S(=O)(=O)O (stereo not drawn) | 0%[46.1 µM] | 17% | 14% | 7% | 0 | ?
COc1ccc(-n2c(CN3CCN(C)CC3)nc3ccc([N+](=O)[O-])cc3c2=O)c(OC)c1 | · | · | 23% | -6% | 10 | ?
C[C@@H]1CN([C@H](C)CO)S(=O)(=O)c2ccc(C#Cc3ccccc3)cc2O[C@H]1CN(C)C(=O)Nc1ccc2c(c1)OCO2 | · | · | · | · | -87* | ·
CCNc1nc(SC(C)C(=O)Nc2ccccc2)nc(N(C)C)n1 (stereo not drawn) | ? | -11%[46.1 µM] | -10% | -25% | 129 | -20%
Cc1cccc(NC(=O)c2cccc(OC(=S)N3CCOCC3)c2)c1C | 9% | 5% | 1.9µM* | 8% | 7 | 3%
Nc1c(C(=O)NCc2ccccc2)c2nc3ccccc3nc2n1CCCN1CCOCC1 | ? | -24% | -103% | -6% | 28 | ?
CCCCCCCCCCCCCC[N+](C)(C)C | · | · | 0.95µM* | · | · | 0.95µM*
CCN(CC)C(=O)CSc1nnc2[nH]c(=O)cc(C)n12 | · | -6%[46.1 µM] | · | · | -37 | ·
COc1ccc(C(=O)CCC(=O)Nc2ccc(F)cc2F)cc1 | · | 20%[46.1 µM] | · | · | -7 | ·
CCN(Cc1ccncc1)C(=S)Nc1c(C)cccc1C | 9% | -2% | 2.1µM* | 8% | 16 | 22%
CC(=O)c1cccc(N=Cc2c(O)ccc3ccccc23)c1 | ? | -14% | -8% | 4% | 12 | 12%
C=C[C@@H]1c2ccccc2N(S(=O)(=O)c2ccc(C)cc2)[C@H](c2ccccc2C(F)(F)F)C1(C#N)C#N | · | · | ? | 0% | 15 | ?
CCOc1ccccc1NC(=S)Nc1ncccc1C | ? | ? | 91% | 6.3µM* | -61* | 5%

Screens (PubChem)
